Measured values: PubChem BioAssay (NCI)
This is part of a sample that, as a whole, favours compounds with a hit. Of some 79,000 tested, about 15% had one in any assay. Unmarked numbers belong to inactive results. Rule as the data show it: active = growth inhibition above about 70%; inactive = the rest.

assay: NCI Yeast Anticancer Drug Screen. Data for the mlh1 rad18 strain (AID 175); conditions: S. cerevisiae mlh1 rad18 strain growth inhibition; at 50.0 µM; stronger effect = higher value
Outline: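 Cells of a genetically altered yeast strain, deficient in DNA damage repair, were treated with compound. Their growth was then compared with that of vehicle-treated cultures to give inhibition.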

| Compound | growth inhibition [%] |
| --- | --- |
| CC(=O)C1(N=Nc2ccc(S(N)(=O)=O)cc2)CCOC1=O (configuration not stated) | 22.7 |
| CC(C)C(N)=O | -9.25 |
| Cc1[nH]ccc2c3ccc(=O)cc3n(S(=O)(=O)O)c12 | -7.25 |
| CC(C)CCC(=O)O | -10.4 |
| CC1(C)N=C(N)NC(Nc2ccc(Cl)cc2)=N1 | 33.6 |
| Nc1nc(N)nc(Cc2ccccc2)n1 | -57.9 |
| C#CCC1CCCC/C1=N\Nc1ccc([N+](=O)[O-])cc1[N+](=O)[O-] (configuration not stated) | 4.1 |
| Cc1ccc(S(=O)(=O)N(CCOS(C)(=O)=O)CCOS(C)(=O)=O)cc1 | 5.25 |
| CCOc1ccccc1/C=C1\NC(=O)NC1=O | -6.7 |
| NC(=O)OCC(COc1ccc(Cl)cc1)OC(=O)c1cc([N+](=O)[O-])cc([N+](=O)[O-])c1 (configuration not stated) | 8.75 |
| C(=NCCSSCCN=Cc1ccccc1)c1ccccc1 | 21.6 |
| CCN(CC)c1ncnc2c1nc(C)n2Nc1ccccc1 | -10.7 |
| O=C(NC(Cc1ccc(O)cc1)C(=O)O)C(=O)c1c[nH]c2ccc([N+](=O)[O-])cc12 (configuration not stated) | 26.9 |
| CC(C#N)NC(=O)NC(C)C(N)=O (configuration not stated) | -27.7 |
| CN(C)CCCn1cnc2cc(Cl)c(Cl)cc21 | -0.15 |
| O=c1nc2n(cc1/C=C\Br)C1CC(O)C(CO2)O1 (configuration not stated) | -23.6 |
| CC(C)(C)NC(=O)c1cccc(C(=O)NC(C)(C)C)n1 | -16.4 |
| COc1ccccc1N=NC1=C2Nc3ccccc3N=C1N(c1ccccc1OC)C(=S)N2c1ccccc1C | -30.4 |
| Cc1cc(C)nc(Sc2c([N+](=O)[O-])ncn2C)n1 | -10.3 |
| CCOCCC(=N)OCC | 13.6 |
| C/C=C\CCCCC | 10.9 |
| CN(c1nc(=[N+](C)C)ss1)C1CCCCC1 | 15.2 |
